# Test results from PubChem BioAssay AID1527 (The Scripps Research Institute Molecular Screening Center, 2009).
# Screen size: about 290,000 compounds; about 2,600 (0.9%) were called active.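 How the source made its calls: active means inhibition above the mean of all tested compounds plus 3 SD, cutoff set per screening run (cut at about 7.5% in these data); inactive means the rest.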 This excerpt belongs to a sample that is enriched for actives.
# Test system: VIM-2 metallo-beta-lactamase (Pseudomonas aeruginosa)
# Experiment: VIM-2 metallo-beta-lactamase inhibitors, primary screen, biochemical, epi-absorbance readout, Pseudomonas aeruginosa enzyme (AID 1527);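 further: red hydrolysis product quenches plate fluorescence so inhibitors raise well fluorescence; 0% = enzyme with DMSO and 100% = DMSO without enzyme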
# Conditions: purified VIM-2, nitrocefin hydrolysis, epi-absorbance fluorescence; at 5.6 µM; hits give high values
row,Structure (SMILES),inhibition
1,O=Cc1c(Nc2ccccc2Cl)nc2ccccn2c1=O,0.26% (inactive)
2,CCn1c(=O)n(CC)c2cc(N3CCCC3)c(NC(=O)c3ccccc3Br)cc21,0.64% (inactive)
3,CN(C(=O)c1cccc([N+](=O)[O-])c1)c1ccccc1C(=O)NCc1ccccc1,-1.36% (inactive)
4,CS(=O)(=O)Nc1ccccc1N=C(c1ccccc1)c1ccccc1,-0.7% (inactive)
5,COC(=O)c1ccc(NC(=O)c2cc3c(CO)cnc(C)c3oc2=Nc2cccc(C(N)=O)c2)cc1,-0.03% (inactive)
6,O=C(/C=C/c1ccc2c(c1)OCCO2)c1ccc(O)cc1,0.15% (inactive)
7,Cc1c(OC(C)C(=O)NCC2CCC(C(=O)O)CC2)ccc2c1oc(=O)c1ccccc12 (stereo not given),10.8% (active)
8,C=CCn1c(-c2ccccc2OCC)n[nH]c1=S,25.3% (active)
9,O=c1oc2ccccc2c(NC2CCCCC2)c1NS(=O)(=O)c1ccc(Cl)cc1,-2.68% (inactive)
10,Cc1cc(C)c2nc(SCCC#N)nc(C)c2c1,0.46% (inactive)
11,CN(C)CCCn1c(=O)n(Cc2ccccc2)c(=O)c2c3c(sc21)CCCCC3,-0.19% (inactive)
12,Brc1cc(/C=N/n2cnnc2)oc1Br,-2.87% (inactive)
13,CNc1nc2c(C)cccn2c(=O)c1C=Nc1ccc(OC)cc1,4.33% (inactive)
14,Cn1c(=O)c(Sc2ccc(Cl)cc2)c(O)c2ccccc21,-2.02% (inactive)
15,CC(C)n1c(=O)[nH]c2cc(C(=O)Nc3ccccc3)ccc21,-0.68% (inactive)
16,O=C(Nn1c(SCc2ccc([N+](=O)[O-])cc2)nc2ccccc2c1=O)c1ccc(F)cc1,1.03% (inactive)
17,CCOC(=O)CSc1nc2ccc(C)cc2n2cnnc12,9.79% (active)
18,COC(=O)Cc1cc(=O)oc2c(C)c(O)ccc12,-5.11% (inactive)
19,Cc1ccc2nc(Nc3ccccc3)cc(C)c2c1,0.49% (inactive)
20,CCc1nc(Nc2ccc3nccnc3c2)c2oc3ccccc3c2n1,6.61% (inactive)
21,CC(CC(=O)N1CCN(c2ccccc2)CC1)S(=O)(=O)c1ccc2c(c1)NC(=O)CS2 (stereo not given),-2.34% (inactive)
22,CCN(CC)CCOc1ccc2c(c1)C(=NNC(=O)c1ccccn1)c1cc(OCCN(CC)CC)ccc1-2,29.9% (active)
23,Cn1c(C(=O)NCCN2CCc3ccccc3C2)cc2c(=O)[nH]c3ccccc3c21,6.06% (inactive)

row,Structure (SMILES),inhibition
1,CCc1nc2oc3ccccc3c(=O)c2c(=O)n1Cc1ccc(OC)cc1,-2.13% (inactive)
2,CN1C(=O)/C(=C\c2cc(Br)cs2)c2ccccc21,0.8% (inactive)
3,CCOC(=O)C(Cc1ccc(N)cc1)N1C(=O)c2ccccc2C1=O (stereo not given),-2.51% (inactive)
4,COc1ccc(S(=O)(=O)NCC(=O)NCc2cc(=O)n(C)c(=O)n2C)cc1F,-1.12% (inactive)
5,Cc1ccc2c(=O)cc(C(=O)NCCc3ccc(S(N)(=O)=O)cc3)oc2c1C,5.69% (inactive)
6,COc1ccc(Cl)cc1C(=O)NNC(=O)c1nc2nc(C)cc(C)n2n1,10.3% (active)
7,CC(C)(C)C(=O)CN1C2=NCCN2c2ccccc21,-3.12% (inactive)
8,CC(C)c1ccc(OCC(O)CN2CCN(c3ccccn3)CC2)cc1 (stereo not given),-3.55% (inactive)
9,CCN1CCN(C(=O)Cn2nc(C)n3c(cc4c(OC)cccc43)c2=O)CC1,28.3% (active)
10,Cc1cc(N/N=C\c2ccc(Br)cc2)nc(-n2nc(C)cc2C)n1,-1.15% (inactive)
11,COc1ccc(-n2c(-c3ccc(OC)c(OC)c3)n[nH]c2=S)cc1,9.11% (active)
12,COCCCNC(NC(=O)c1ccc(C)cc1)C(Cl)(Cl)Cl (stereo not given),-1.71% (inactive)
13,CCCCn1c(SCC(=O)N2CCOCC2)nc2c1c(=O)n(C)c(=O)n2C,1.45% (inactive)
14,Cn1c(C(=O)N2CCC(C(N)=O)CC2)cc2c(=O)n(C)c3ccccc3c21,2.96% (inactive)
15,Cc1cc(N2CCN(c3ccccc3)CC2)nc(N2CCOCC2)n1,-1.05% (inactive)
16,O=C1CC(C(F)(F)C(F)(F)C(F)(F)C(F)(F)F)=Nc2ccccc2N1,-4.82% (inactive)
17,COc1cc(S(=O)(=O)N(Cc2cccs2)C2CC2)ccc1-n1cnnn1,-1.52% (inactive)
18,COc1cc(-c2cc(C(=O)OCC(=O)Nc3ccc4c(c3)OCO4)c3ccccc3n2)cc(OC)c1OC,2.83% (inactive)
19,CN(Cc1ccco1)S(=O)(=O)c1nnc(NC(=O)c2ccccc2)s1,-2.48% (inactive)
20,COc1cc(CN2CCCC(C(=O)c3ccc(SC)cc3)C2)cc(Cl)c1O (stereo not given),-0.31% (inactive)
21,Cc1ccc(NC(=O)CSc2cccc3cccnc23)c(C)c1,-0.55% (inactive)
22,C=CCn1c(SCc2ccc(C(=O)NCCO)cc2)nc2ccccc2c1=O,9.03% (active)
23,Cn1c(=O)c2c(nc(N3CCCCCC3)n2CC(=O)c2ccc(Br)cc2)n(C)c1=O,-2.28% (inactive)

row,Structure (SMILES),inhibition
1,CCCCN(C)CCCNC(=O)c1cc(-c2cccs2)nc2ccccc12,-1.4% (inactive)
2,N#Cc1cc([N+](=O)[O-])ccc1NCC1CCCO1 (stereo not given),-4.39% (inactive)
3,COc1cccc2c(=O)n(CC(=O)N3CCCCCC3)ccc12,1.04% (inactive)
4,O=C(CCl)NNc1nc(-c2ccccc2)c2cc(Cl)ccc2n1,-3.67% (inactive)
5,Oc1ccc2ccc3cccc[n+]3c2c1,34.2% (active)
6,CCc1ccc(N(CC(=O)NCc2cccnc2)S(=O)(=O)c2ccccc2)cc1,-2.09% (inactive)
7,O=C(CCCCCn1c(=S)[nH]c2cc3c(cc2c1=O)OCO3)N1CCN(c2ccc(F)cc2)CC1,-4.83% (inactive)
8,CCc1ccc(C2N3CC4([N+](=O)[O-])CN2CC([N+](=O)[O-])(C3)C4(C)C)cc1 (stereo not given),-3.1% (inactive)
9,O=C(NCCCN1CCOCC1)c1cc2c(s1)CCC2,-5.51% (inactive)
10,CCOCCCNc1nc(-c2ccccc2)nc2ccccc12,1.44% (inactive)
11,Cc1cc(NC(C)C)n2c(nc3ccccc32)c1C#N,6.91% (inactive)
12,O=C(NCCc1cccc(F)c1)C1CCCN(c2nc3ccccc3s2)C1 (stereo not given),0.44% (inactive)
13,COc1ccc(-c2nn(C)c(=O)c3ccccc23)cc1NC(=O)COc1ccccc1,3.19% (inactive)
14,Cc1cc(Cl)ccc1OCCCC(=O)NCc1ccncc1,-1.05% (inactive)
15,O=C(O)CC/C(=C\c1cc2c(cc1Br)OCO2)c1nc2ccccc2s1,7.92% (active)
16,CC(=O)c1nc2ccccc2n1Cc1ccccc1,-0.19% (inactive)
17,COc1ccc(S(=O)(=O)N2CCN(C(=O)N(C)C)C2C)cc1 (stereo not given),-2.86% (inactive)
18,Cc1cc(=O)oc2c1ccc1ccccc12,10.6% (active)
19,Cn1c(-c2sccc2OCc2cccc(C(F)(F)F)c2)n[nH]c1=S,27% (active)
20,CSCC[C@H](NC(=O)OC(C)(C)C)C(=O)N/N=C/c1cc2ccc(C)cc2nc1Cl,0.5% (inactive)
21,N=c1oc2ccccc2cc1C(=O)NCc1ccccc1,-0.7% (inactive)
22,Cc1ccc(C(=O)N/C(=C\c2ccc(F)cc2)C(=O)NCCN2CCOCC2)cc1,-0.14% (inactive)
23,CCOc1ccc(C)cc1S(=O)(=O)NC1CCCCCC1,-2.78% (inactive)

row,Structure (SMILES),inhibition
1,O=C(CCCN1C(=O)c2cccc3cccc(c23)C1=O)N1CCN(Cc2ccc3c(c2)OCO3)CC1,4.6% (inactive)
2,C[C@H](NC(=O)[C@@H]1Cc2ccccc2CN1C(=O)OC(C)(C)C)C(=O)NC1CCCC1,-2.43% (inactive)
3,CC(=O)Nc1ccc(Nc2c3ccccc3nc3ccccc23)cc1,9.49% (active)
4,COc1ccc(Cc2nnc(NS(=O)(=O)Cc3ccccc3)s2)cc1,13.9% (active)
5,C=CCNC(=S)NNC(=O)c1cc(Cl)ccc1OC,-5.71% (inactive)
6,Cc1nn(C)c(Oc2ccccc2)c1CCNS(=O)(=O)c1ccc(F)cc1,-2.13% (inactive)
7,CCCCC(CC(C)O)c1n[nH]c(=S)n1-c1ccccc1 (stereo not given),-4.22% (inactive)
8,CCN(CC)CCCNC(=O)c1cc2c(=O)[nH]c3ccc(C)cc3c2s1,11.4% (active)
9,COc1ccc(/C=C2\SC(=S)N(CCC(=O)Nc3ccccn3)C2=O)cc1OC,-0.57% (inactive)
10,CCOC(=O)CSc1nc2ccc(C)cc2[nH]1,0.26% (inactive)
11,Cn1c(C(=O)NCCCN2CCN(c3cccc(Cl)c3)CC2)cc2c(=O)n(C)c3ccccc3c21,-1.03% (inactive)
12,COc1cc(/C=C2\SC(=O)NC2=O)ccc1OCc1ccc(Cl)nc1,-1.77% (inactive)
13,COc1ccc(-c2csc3ncnc(N4CCN(S(=O)(=O)c5ccccc5C#N)CC4)c23)cc1,-2% (inactive)
14,CCCc1cc(=O)oc2cc(OCC(=O)Nc3ccc(CN4CCOCC4)cc3)c(Cl)cc12,0.28% (inactive)
15,COc1ccc(CN2CC(C(=O)NC3CCCCC3)CC2=O)cc1 (stereo not given),0.64% (inactive)
16,Clc1ccc2nc(-c3ccccc3)nc(C(Cl)Cl)c2c1,-4.99% (inactive)
17,O=S(=O)(c1ccc(Br)cc1)N1CCC(c2nc3ccccc3[nH]2)CC1,-4.39% (inactive)
18,CCn1c(SCc2cccc(C(=O)O)c2)nnc1-c1ccc(Cl)cc1,-1.15% (inactive)
19,CN(C)c1ccc(CNC2C3CC4CC(C3)CC2C4)cc1 (stereo not given),-1.88% (inactive)
20,Cc1cccc(-c2nc(Nc3ccc(O)cc3)c3ccccc3n2)c1,-0.38% (inactive)
21,COc1cc(/C=N/Nc2nn3cnnc3c3ccccc23)cc(OC)c1OC,25.2% (active)
